Laboratory results: PubChem BioAssay (NCI)
This is part of a sample that, as a whole, favours compounds with a hit. Of some 83,000 tested, about 20% had one in any assay.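 Values shown are percent growth following 48 h exposure of cells in 96-well plates to a single concentration of compound; below 10 was considered active.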 The source made the active and inactive calls.

System: MDA-MB-435 melanoma
Assay: NCI-60 one-dose screen, 48 h (100 = growth as untreated, 0 = no growth, -100 = all killed)
Settings: 10 µM

Compound | growth
O=C(O)c1ccc(-n2cc(CNc3ccc(Cl)cc3)c(-c3ccccc3)n2)cc1 | 91.9% (inactive)
Cc1ccc(C(=O)C2C(=O)C3CCC2C3)cc1 (configuration not stated) | 100% (inactive)
COc1cc2c(Nc3ccc(S(N)(=O)=O)cc3)ncnc2c(OC)c1OC | 105% (inactive)
CN1CCN(CC(=O)Nc2cccc(-n3cc(-c4ccncc4)c(-c4ccc(Cl)c(O)c4)n3)c2)CC1 | -47.5% (active)
O=[N+]([O-])c1cccc(/C=N/NC(=S)NC23CC4CC(CC(C4)C2)C3)c1 | 84.8% (inactive)
CN1CCN(c2cc3c(cc2F)c(=O)c(C(=O)O)cn3-c2ccc(F)cc2)CC1 | 103% (inactive)
O=C(CN1CCN(C(=O)c2ccccc2)CC1)Nc1ccccc1SCc1ccccc1 | 94.3% (inactive)
Clc1ccc2c(c1)C(N1CCNCC1)=Nc1ccccc1O2 | 28.9% (inactive)
CCOC(=O)c1cc(C(=O)c2cc(OC)c(OC)c(OC)c2)n2ncc3ccccc3c12 | 7.14% (active)
CC(=O)C1CCC2C3CC=C4CC(SC(=N)N)CCC4(C)C3CCC12C (configuration not stated) | 9.68% (active)
COc1cc2c(Nc3ccc(-c4ccc(N)cc4)cc3)ncnc2c(OC)c1OC | 7.13% (active)
C#C[C@]1(O)CCC2C3CCc4cc(OC5CCCC5)ccc4C3CC[C@@]21C (some centres not stated) | 94.8% (inactive)
Cc1cc(SC#N)cc(C(C)(C)C)c1O | 107% (inactive)
Cc1cc(CCNC=O)c(C)c2c1sc1ccccc12 | 94.5% (inactive)
CO[C@H]1CC(O[C@@H]2/C(C)=C/C[C@@H]3C[C@@H](C[C@]4(C=C[C@H](C)[C@@H](C5CCCCC5)O4)O3)OC(=O)[C@@H]3C=C(C)[C@@H](O)[C@H]4OC/C(=C\C=C\[C@@H]2C)[C@]43O)O[C@@H](C)C1O[C@H]1C[C@H](OC)[C@@H](O)[C@H](C)O1 (some centres not stated) | -97.1% (active)
CCN(CC)c1ccc(/C=C2\SC(=O)C(Nc3nnc(-c4cccnc4SCc4ccccc4)o3)C2=O)cc1 (configuration not stated) | -24.6% (active)
O=C(N/N=C/c1ccc([N+](=O)[O-])cc1)c1ccccc1Nc1cccc(C(F)(F)F)c1 | 103% (inactive)
CC(=O)[C@H]1CC[C@]2(C)[C@@H]1CC[C@@H]1[C@@]3(C)CC(CCC#N)(CCC#N)C(=O)C(C)(C)[C@@H]3CC[C@]12C | 92.4% (inactive)
Cc1cc(CSc2ccccc2C(=O)N2CC=C(c3ccccc3)CC2)on1 | 98% (inactive)

Compound | growth
N#Cc1ccc(C(=O)CSc2nccc(Nc3ccc(C(=O)O)cc3)n2)cc1 | 104% (inactive)
COc1ccc2nc3cc(Cl)ccc3c(Nc3cc(CN4CCCC4)c(O)c(CN4CCCC4)c3)c2n1 | -94% (active)
O=C(N/N=C/c1ccc(Cl)cc1)c1ccc(Cc2n[nH]c(=O)c3cccnc23)cc1 | 95.5% (inactive)
O=S(=O)(Oc1ccc(-c2ccc3sccc3c2)cc1)c1ccc(F)cc1 | 93.5% (inactive)
CNC(=O)c1c(I)c(NC(C)=O)c(I)c(C(=O)O)c1I | 103% (inactive)
C/C(=N\O)c1ccc(NC(=O)CSc2nnc(-c3ccccc3)n2-c2ccccc2)cc1 | 100% (inactive)
COc1ccc(/C=C2/SC(=S)NC2=O)c(OC)c1OC | 78.5% (inactive)
C[C@]12CC[C@@H]3c4ccc(O)cc4CC[C@H]3[C@@H]1CC[C@@H]2NS(=O)(=O)c1ccc(C(F)(F)F)cc1 | 22.3% (inactive)
NS(=O)(=O)c1ccc(Br)cc1 | 105% (inactive)
CNS(=O)(=O)Oc1ccc(-c2ccc3occc3c2)cc1 | 100% (inactive)
COc1cc(-c2nn(-c3cccc(NC(=O)CCN4CCN(c5ccccc5)CC4)c3)cc2-c2ccncc2)ccc1Cl | 16.8% (inactive)
CCN(CC)CC(=O)N(CC)c1ccc(C)c(Cl)c1 | 103% (inactive)
Cc1cccc(N=Cc2ccccc2O)c1C | 102% (inactive)
CCCCC1(O)CCCCC1 | 106% (inactive)
COc1ccc(/C=C2\CCCC3=C2N=C2SC(C)=CN2C3c2ccc(OC)cc2)cc1 (configuration not stated) | 90% (inactive)
c1ccc(CSc2ncccc2-c2nnc(SCCN3CCOCC3)o2)cc1 | 114% (inactive)
C/C=C/C1=CN2C(=O)c3cc(OC4OC(C)C(NC)C(C)(O)C4O)c(C)c(O)c3N=C[C@@H]2C1 (some centres not stated) | -77% (active)
C[C@]12CC[C@@H]3c4ccc(OS(=O)(=O)O)cc4CC[C@H]3[C@@H]1CC[C@@H]2NS(=O)(=O)c1ccc(-c2ccccc2)cc1 | 69.4% (inactive)
